Measurements taken from PubChem BioAssay (EPA / NIEHS).
Results filed as inconclusive are left out. Active and inactive are the calls of the source. Rule for the calls, unless noted: active = hit-call score of the fitted dose curve at least 0.9, where 1 is the maximum; inconclusive = response in the unintended direction; inactive = score below 0.9.

What was measured:
[1] = molecular target: human CYP1A2, CYP1A2 (gene 1544) (UniProt P05177); assay: NVS_ADME_hCYP1A2: NovaScreen (NVS) CYP450-related Enzyme Activity (ADME) Assay for human CYP1A2 (AID 2283102);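 for AC50: potency for inhibition since loss of fluorescence marks reduced CYP1A2 activity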
Summary of the method: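 Recombinant human CYP1A2 from insect cells, cell-free, fluorogenic substrate; read 0.5 h after dosing with loss of fluorescence signal indicating inhibition. Primary screen in duplicate at 10 uM, acetonitrile as negative control.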

[2] = molecular target: human CYP2J2, CYP2J2 (gene 1573) (UniProt P51589); assay: NVS_ADME_hCYP2J2: NovaScreen (NVS) CYP450-related Enzyme Activity (ADME) Assay for human CYP2J2 (AID 2283106)
Sequence of human CYP2J2, CYP2J2 (gene 1573) (P51589 whole entry, looked up): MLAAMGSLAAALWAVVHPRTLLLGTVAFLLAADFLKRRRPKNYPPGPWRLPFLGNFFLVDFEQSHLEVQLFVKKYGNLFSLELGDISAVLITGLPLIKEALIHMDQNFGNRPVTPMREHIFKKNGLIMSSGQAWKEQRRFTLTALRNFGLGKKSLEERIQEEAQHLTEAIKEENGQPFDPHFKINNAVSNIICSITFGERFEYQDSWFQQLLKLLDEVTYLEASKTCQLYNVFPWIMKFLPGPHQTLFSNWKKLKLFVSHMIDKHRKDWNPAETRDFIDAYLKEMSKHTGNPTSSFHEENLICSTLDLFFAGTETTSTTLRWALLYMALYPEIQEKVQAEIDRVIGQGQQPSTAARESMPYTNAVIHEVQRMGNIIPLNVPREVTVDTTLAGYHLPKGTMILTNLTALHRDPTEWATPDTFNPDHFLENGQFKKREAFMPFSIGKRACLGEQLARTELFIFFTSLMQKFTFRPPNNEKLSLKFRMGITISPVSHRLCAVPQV
Summary of the method: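 Cell-free assay of recombinant CYP2J2 with a fluorogenic substrate, read 1 h after dosing; loss of signal versus acetonitrile. Primary screen at 10 uM in duplicate, then concentration-response up to 20 uM for chemicals passing threshold (e.g., 30% inhibition).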

[3] = molecular target: rat CYP2C13, Cyp2c13 (gene 171521) (UniProt P20814); assay: NVS_ADME_rCYP2C13: NovaScreen (NVS) CYP450-related Enzyme Activity (ADME) Assay for rat CYP2C13 (AID 2283121)
Summary of the method: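 Recombinant rat CYP2C13 with fluorogenic substrate, 0.75 h cell-free incubation; primary screen in duplicate at 10 uM, actives followed in concentration series. Fluorescence loss relative to acetonitrile control indicates inhibition.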

[4] = molecular target: rat CYP3A2, Cyp3a2 (gene 266682) (UniProt P05183); assay: NVS_ADME_rCYP3A2: NovaScreen (NVS) CYP450-related Enzyme Activity (ADME) Assay for rat CYP3A2 (AID 2283128)
Sequence of rat CYP3A2, Cyp3a2 (gene 266682) (P05183 whole entry, looked up): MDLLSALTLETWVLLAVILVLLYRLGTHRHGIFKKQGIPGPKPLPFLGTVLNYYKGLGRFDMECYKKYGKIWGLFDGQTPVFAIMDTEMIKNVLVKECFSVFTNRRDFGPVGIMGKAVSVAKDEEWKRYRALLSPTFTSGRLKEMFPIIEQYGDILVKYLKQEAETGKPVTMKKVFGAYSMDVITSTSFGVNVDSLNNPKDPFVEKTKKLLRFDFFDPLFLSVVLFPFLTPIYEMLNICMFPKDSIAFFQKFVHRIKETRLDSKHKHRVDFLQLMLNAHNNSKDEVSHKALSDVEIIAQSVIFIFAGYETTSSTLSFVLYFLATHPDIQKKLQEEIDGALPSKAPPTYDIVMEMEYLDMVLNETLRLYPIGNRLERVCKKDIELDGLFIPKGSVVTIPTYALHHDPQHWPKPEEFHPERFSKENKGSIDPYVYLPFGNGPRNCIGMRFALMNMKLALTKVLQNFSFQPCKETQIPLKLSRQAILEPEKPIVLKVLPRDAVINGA
Summary of the method: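 Cell-free rat CYP3A2 enzyme assay with fluorescent substrate, read 0.5 h after dosing. Primary duplicate screen at 10 uM; actives run in concentration-response up to 20 uM, relative to acetonitrile baseline.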

[5] = molecular target: human CYP2C8, CYP2C8 (gene 1558) (UniProt P10632); assay: NVS_ADME_hCYP2C8: NovaScreen (NVS) CYP450-related Enzyme Activity (ADME) Assay for human CYP2C8 (AID 2283104; active = hit-call score of the fitted dose curve at least 0.9, where 1 is the maximum; inactive = score below 0.9)
Sequence of human CYP2C8, CYP2C8 (gene 1558) (P10632 whole entry, looked up): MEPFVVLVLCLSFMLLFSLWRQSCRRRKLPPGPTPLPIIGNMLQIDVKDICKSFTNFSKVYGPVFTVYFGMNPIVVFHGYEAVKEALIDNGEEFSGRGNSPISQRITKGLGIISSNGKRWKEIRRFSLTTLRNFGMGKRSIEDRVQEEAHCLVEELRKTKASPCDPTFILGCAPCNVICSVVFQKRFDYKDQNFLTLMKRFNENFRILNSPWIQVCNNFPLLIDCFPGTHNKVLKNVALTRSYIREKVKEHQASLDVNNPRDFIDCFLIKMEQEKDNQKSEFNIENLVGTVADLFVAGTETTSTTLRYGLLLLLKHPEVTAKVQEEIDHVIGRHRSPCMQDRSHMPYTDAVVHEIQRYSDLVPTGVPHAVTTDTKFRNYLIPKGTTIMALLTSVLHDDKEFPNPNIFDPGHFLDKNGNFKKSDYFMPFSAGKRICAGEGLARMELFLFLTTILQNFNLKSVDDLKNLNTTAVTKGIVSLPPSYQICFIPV
Summary of the method: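 Recombinant human CYP2C8 with fluorogenic substrate, 0.5 h, fluorescence intensity; signal loss fitted versus acetonitrile. Screened in duplicate at 10 uM, then actives run in concentration-response up to 20 uM.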

[6] = molecular target: rat CYP2D2, Cyp2d26 (gene 25053) (UniProt P10634); assay: NVS_ADME_rCYP2D2: NovaScreen (NVS) CYP450-related Enzyme Activity (ADME) Assay for rat CYP2D2 (AID 2283124)
Sequence of rat CYP2D2, Cyp2d26 (gene 25053) (P10634 whole entry, looked up): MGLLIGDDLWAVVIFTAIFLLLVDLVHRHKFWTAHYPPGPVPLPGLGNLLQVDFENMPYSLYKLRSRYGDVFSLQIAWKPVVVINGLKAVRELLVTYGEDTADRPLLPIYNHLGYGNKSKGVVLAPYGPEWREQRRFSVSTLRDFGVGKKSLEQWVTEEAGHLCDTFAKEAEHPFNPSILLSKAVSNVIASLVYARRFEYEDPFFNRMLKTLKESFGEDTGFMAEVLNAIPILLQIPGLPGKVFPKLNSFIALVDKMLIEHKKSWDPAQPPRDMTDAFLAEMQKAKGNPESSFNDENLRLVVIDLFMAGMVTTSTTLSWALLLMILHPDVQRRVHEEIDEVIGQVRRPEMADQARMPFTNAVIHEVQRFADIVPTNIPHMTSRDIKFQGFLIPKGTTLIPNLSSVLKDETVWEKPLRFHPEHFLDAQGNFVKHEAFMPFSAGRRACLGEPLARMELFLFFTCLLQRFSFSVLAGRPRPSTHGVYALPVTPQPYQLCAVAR
Summary of the method: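 Recombinant rat CYP2D2 in a cell-free fluorogenic activity assay, fluorescence read 0.75 h after dosing. Primary screen in duplicate at 10 uM; actives re-run singly in concentration-response to 20 uM, relative to acetonitrile.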

[7] = molecular target: Cytochrome P450 2C19 (Homo sapiens) (UniProt P33261); assay: NVS_ADME_hCYP2C19: NovaScreen (NVS) CYP450-related Enzyme Activity (ADME) Assay for human CYP2C19 (AID 2283113);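 for AC50: potency for inhibition seen as loss of fluorescent signal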
Summary of the method: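 Cell-free recombinant human CYP2C19 from insect cells, fluorescent substrate; activity read by fluorescence intensity 1 h after dosing. Primary screen in duplicate at 10 uM; actives retested in concentration series. Signal loss versus acetonitrile negative control.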

[8] = molecular target: human CYP2C9, CYP2C9 (gene 1559) (UniProt P11712); assay: NVS_ADME_hCYP2C9: NovaScreen (NVS) CYP450-related Enzyme Activity (ADME) Assay for human CYP2C9 (AID 2283108)
Sequence of human CYP2C9, CYP2C9 (gene 1559) (P11712 whole entry, looked up): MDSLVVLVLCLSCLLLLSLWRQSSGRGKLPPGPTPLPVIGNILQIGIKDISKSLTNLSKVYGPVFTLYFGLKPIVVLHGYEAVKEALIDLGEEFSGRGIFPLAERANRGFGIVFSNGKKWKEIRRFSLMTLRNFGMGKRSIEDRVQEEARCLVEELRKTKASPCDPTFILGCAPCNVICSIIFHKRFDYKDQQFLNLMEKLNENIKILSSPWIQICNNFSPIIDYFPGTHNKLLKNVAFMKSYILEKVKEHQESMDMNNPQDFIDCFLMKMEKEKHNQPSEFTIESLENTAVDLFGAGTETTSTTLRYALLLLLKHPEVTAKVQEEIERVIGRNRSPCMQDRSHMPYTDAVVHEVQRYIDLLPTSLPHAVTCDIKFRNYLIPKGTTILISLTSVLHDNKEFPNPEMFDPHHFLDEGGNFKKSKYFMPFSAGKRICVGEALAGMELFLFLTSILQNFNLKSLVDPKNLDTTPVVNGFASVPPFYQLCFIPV
Summary of the method: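 Fluorescence readout of CYP2C9 activity (SF9-expressed human enzyme) at 0.75 h. The primary screen used 10 uM in duplicate, with concentration-response follow-up for actives; acetonitrile was the negative control.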

[9] = molecular target: rat CYP2A1, Cyp2a1 (gene 24894) (UniProt P11711); assay: NVS_ADME_rCYP2A1: NovaScreen (NVS) CYP450-related Enzyme Activity (ADME) Assay for rat CYP2A1 (AID 2283114; active = hit-call score of the fitted dose curve at least 0.9, where 1 is the maximum; inactive = score below 0.9)
Summary of the method: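 Recombinant rat CYP2A1, cell-free, fluorogenic substrate turnover read by fluorescence intensity 0.75 h after dosing. Primary screen at 10 uM in duplicate; actives rerun as concentration-response up to 20 uM; loss of signal versus acetonitrile control.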

rat CYP2C6, gene 293989 = assay: NVS_ADME_rCYP2C6: NovaScreen (NVS) CYP450-related Enzyme Activity (ADME) Assay for rat CYP2C6 (AID 2283120)
Summary of the method: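 Cell-free recombinant rat CYP2C6 with fluorogenic substrate, read by fluorescence 1 h after dosing; acetonitrile as negative control. Primary screen at 10 uM in duplicate, actives then in concentration-response up to 20 uM.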

[10] = molecular target: human Acetylcholinesterase (AChE), ACHE (gene 43) (UniProt P22303); assay: NVS_ENZ_hAChE: NovaScreen (NVS) Enzymatic Assay for human Acetylcholinesterase (AChE) (AID 2283129)
Sequence of human Acetylcholinesterase (AChE), ACHE (gene 43) (P22303 whole entry, looked up): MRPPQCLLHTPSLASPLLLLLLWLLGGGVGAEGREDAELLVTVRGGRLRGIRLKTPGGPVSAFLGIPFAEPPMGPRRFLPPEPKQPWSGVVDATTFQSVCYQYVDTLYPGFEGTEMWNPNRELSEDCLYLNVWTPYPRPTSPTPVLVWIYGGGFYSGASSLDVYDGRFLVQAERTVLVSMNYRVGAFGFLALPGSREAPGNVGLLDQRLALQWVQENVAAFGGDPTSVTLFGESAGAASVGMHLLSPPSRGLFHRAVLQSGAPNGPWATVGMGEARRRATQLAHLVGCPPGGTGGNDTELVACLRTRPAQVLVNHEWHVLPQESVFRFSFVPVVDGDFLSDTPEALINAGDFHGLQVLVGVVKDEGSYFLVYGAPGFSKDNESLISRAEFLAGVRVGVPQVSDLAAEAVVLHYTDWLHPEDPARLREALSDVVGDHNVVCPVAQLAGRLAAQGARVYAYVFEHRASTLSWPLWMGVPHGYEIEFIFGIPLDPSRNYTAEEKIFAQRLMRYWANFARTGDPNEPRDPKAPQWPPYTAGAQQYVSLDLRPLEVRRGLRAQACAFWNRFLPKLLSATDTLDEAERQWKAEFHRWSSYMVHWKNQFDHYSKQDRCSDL
Summary of the method: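 Cell-free colorimetric enzyme-activity assay; compounds read 0.33 hour after dosing, loss of signal vs DMSO baseline. Primary screen in duplicate at 25 uM single concentration, with active compounds retested in concentration series.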

[11] = molecular target: human CYP4F12, CYP4F12 (gene 66002) (UniProt Q9HCS2); assay: NVS_ADME_hCYP4F12: NovaScreen (NVS) CYP450-related Enzyme Activity (ADME) Assay for human CYP4F12 (AID 2283111)
Summary of the method: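 Cell-free fluorescence assay of recombinant human CYP4F12 activity on a specific substrate, read 0.5 h after dosing. Primary screen in duplicate at 10 uM, then concentration series for actives; loss of signal fitted against acetonitrile negative control.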

[12] = molecular target: Cytochrome P450 3A4 (Homo sapiens) (UniProt P08684); assay: NVS_ADME_hCYP3A4: NovaScreen (NVS) CYP450-related Enzyme Activity (ADME) Assay for human CYP3A4 (AID 2283110)
Summary of the method: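 Compounds were first screened in duplicate at 10 uM against recombinant CYP3A4 produced in insect cells, then actives were run in concentration series. Enzyme activity was measured by fluorescence after 0.33 hour, with acetonitrile as baseline.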

[13] = molecular target: rat CYP1A2, Cyp1a2 (gene 24297) (UniProt P04799); assay: NVS_ADME_rCYP1A2: NovaScreen (NVS) CYP450-related Enzyme Activity (ADME) Assay for rat CYP1A2 (AID 2283115)
Summary of the method: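 Cell-free recombinant rat enzyme with fluorogenic substrate, read by fluorescence intensity 1 hour after dosing. Loss of signal versus acetonitrile negative control; primary screen at 10 uM in duplicate, actives followed in concentration series.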

rat CYP3A1, gene 25642 = assay: NVS_ADME_rCYP3A1: NovaScreen (NVS) CYP450-related Enzyme Activity (ADME) Assay for rat CYP3A1 (AID 2283126)
Summary of the method: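 Cell-free recombinant CYP assay with fluorescent substrate, read 0.5 h after dosing. Screened at 10 uM in duplicate, hits at up to 20 uM in concentration-response; loss of signal versus acetonitrile baseline.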

[14] = molecular target: rat CYP2D1, Cyp2d1 (gene 266684) (UniProt P10633); assay: NVS_ADME_rCYP2D1: NovaScreen (NVS) CYP450-related Enzyme Activity (ADME) Assay for rat CYP2D1 (AID 2283122)
Sequence of rat CYP2D1, Cyp2d1 (gene 266684) (P10633 whole entry, looked up): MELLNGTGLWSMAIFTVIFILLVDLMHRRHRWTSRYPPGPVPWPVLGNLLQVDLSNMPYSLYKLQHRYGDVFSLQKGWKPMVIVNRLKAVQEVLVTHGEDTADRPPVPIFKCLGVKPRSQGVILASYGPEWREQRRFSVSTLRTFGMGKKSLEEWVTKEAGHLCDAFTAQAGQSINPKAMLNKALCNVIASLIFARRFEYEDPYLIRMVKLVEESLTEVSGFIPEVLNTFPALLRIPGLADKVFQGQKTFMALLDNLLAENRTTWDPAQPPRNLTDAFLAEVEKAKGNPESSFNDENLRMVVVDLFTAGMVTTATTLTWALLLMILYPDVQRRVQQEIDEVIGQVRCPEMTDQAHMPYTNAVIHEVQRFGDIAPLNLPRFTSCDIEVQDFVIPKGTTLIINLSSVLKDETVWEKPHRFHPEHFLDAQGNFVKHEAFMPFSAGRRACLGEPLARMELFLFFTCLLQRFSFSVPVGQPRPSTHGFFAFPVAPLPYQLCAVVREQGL
Summary of the method: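 Cell-free fluorescence enzyme-activity assay on extracted rat CYP2D1 protein, read 0.75 h after dosing. Primary screen in duplicate at 10 uM; qualifying chemicals then run in concentration-response to 20 uM max, loss-of-signal versus acetonitrile baseline.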

[15] = molecular target: rat CYP2A2, Cyp2a2 (gene 24895) (UniProt P15149); assay: NVS_ADME_rCYP2A2: NovaScreen (NVS) CYP450-related Enzyme Activity (ADME) Assay for rat CYP2A2 (AID 2283116)
Sequence of rat CYP2A2, Cyp2a2 (gene 24895) (P15149 whole entry, looked up): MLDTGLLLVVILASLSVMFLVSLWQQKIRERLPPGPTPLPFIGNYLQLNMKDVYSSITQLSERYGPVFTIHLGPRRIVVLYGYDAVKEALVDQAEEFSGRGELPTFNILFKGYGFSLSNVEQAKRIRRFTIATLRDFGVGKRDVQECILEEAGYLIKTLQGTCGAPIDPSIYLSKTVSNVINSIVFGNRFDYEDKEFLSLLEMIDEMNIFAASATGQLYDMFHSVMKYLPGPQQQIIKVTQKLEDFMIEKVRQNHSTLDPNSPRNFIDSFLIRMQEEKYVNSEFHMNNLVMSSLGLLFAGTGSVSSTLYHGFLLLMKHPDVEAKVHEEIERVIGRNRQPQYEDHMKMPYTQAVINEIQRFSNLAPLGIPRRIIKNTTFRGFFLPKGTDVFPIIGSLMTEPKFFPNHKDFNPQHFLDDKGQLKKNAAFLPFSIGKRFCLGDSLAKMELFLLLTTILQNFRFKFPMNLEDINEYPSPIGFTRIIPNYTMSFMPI
Summary of the method: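 Cell-free recombinant rat CYP2A2 activity with fluorogenic substrate, fluorescence read 0.2 h after dosing. Chemicals screened at 10 uM in duplicate, hits then run in concentration-response up to 20 uM; signal loss versus acetonitrile baseline.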

rat CYP2B1, gene 24300 = assay: NVS_ADME_rCYP2B1: NovaScreen (NVS) CYP450-related Enzyme Activity (ADME) Assay for rat CYP2B1 (AID 2283117)
Summary of the method: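 Recombinant rat CYP2B1 with fluorogenic substrate, read at 0.75 h. Primary screen in duplicate at 10 uM; compounds meeting threshold (e.g., 30% inhibition) re-run in concentration-response up to 20 uM. Fitted against acetonitrile control.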

[16] = molecular target: rat CYP2C11, Cyp2c11 (gene 29277) (UniProt P08683); assay: NVS_ADME_rCYP2C11: NovaScreen (NVS) CYP450-related Enzyme Activity (ADME) Assay for rat CYP2C11 (AID 2283118)
Sequence of rat CYP2C11, Cyp2c11 (gene 29277) (P08683 whole entry, looked up): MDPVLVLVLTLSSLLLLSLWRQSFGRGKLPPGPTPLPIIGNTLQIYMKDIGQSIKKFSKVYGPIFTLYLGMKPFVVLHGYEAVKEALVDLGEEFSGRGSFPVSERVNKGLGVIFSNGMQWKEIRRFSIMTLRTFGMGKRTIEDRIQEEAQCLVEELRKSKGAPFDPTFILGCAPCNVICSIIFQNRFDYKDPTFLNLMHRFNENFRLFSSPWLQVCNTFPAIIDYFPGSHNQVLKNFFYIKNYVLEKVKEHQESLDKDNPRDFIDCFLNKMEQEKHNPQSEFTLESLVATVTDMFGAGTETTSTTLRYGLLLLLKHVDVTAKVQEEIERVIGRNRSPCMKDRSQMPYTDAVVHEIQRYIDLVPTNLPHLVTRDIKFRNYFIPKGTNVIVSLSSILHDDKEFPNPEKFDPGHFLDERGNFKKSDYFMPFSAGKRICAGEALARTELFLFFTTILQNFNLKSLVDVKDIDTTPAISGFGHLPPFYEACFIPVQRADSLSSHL
Summary of the method: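 Cell-free recombinant rat enzyme with fluorescent substrate; readout 0.33 h after dosing, loss of signal versus acetonitrile control. Initial duplicate single-point at 10 uM; actives rerun in concentration series.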

[17] = molecular target: human CYP2D6, CYP2D6 (gene 1565) (UniProt P10635); assay: NVS_ADME_hCYP2D6: NovaScreen (NVS) CYP450-related Enzyme Activity (ADME) Assay for human CYP2D6 (AID 2283107)
Summary of the method: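 Cell-free assay using recombinant human CYP2D6 expressed in insect cells, with a fluorogenic substrate read after 1 h. Primary screen in duplicate at 10 uM; actives followed up in concentration series. Loss of signal fitted relative to acetonitrile.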

Measured: AC50

C#CCN1C(=O)COc2cc(F)c(N3C(=O)C4=C(CCCC4)C3=O)cc21
inactive: [1]
active: [2] 2.5 µM | [3] 0.992 µM | [4] 5.33 µM

Oc1cc(Cl)ccc1Oc1ccc(Cl)cc1Cl
active: [1] 9.33 µM | [5] 4.51 µM | [6] 10 µM

CCN(CC)C(=O)SCc1ccc(Cl)cc1
active: [7] 10 µM

O=C(O)CCCOc1ccc(Cl)cc1Cl
active: [7] 12.1 µM

COP(=S)(OC)Oc1ccc(SC)c(C)c1
active: [1] 2.76 µM | [2] 1.06 µM | [8] 5.54 µM | [7] 2.45 µM | [9] 5.64 µM | rat CYP2C6, gene 293989 1.83 µM

CNC(=O)Oc1ccccc1OC(C)C
active: [10] 25 µM

ClC1C(Cl)C(Cl)C(Cl)C(Cl)C1Cl (centres undefined)
active: [11] 17.3 µM

N#Cc1c(Cl)c(Cl)c(Cl)c(C#N)c1Cl
active: [1] 0.406 µM | [5] 0.213 µM | [12] 0.302 µM | rat CYP3A1, gene 25642 1.22 µM | [4] 0.241 µM
inactive: [7] | [13] | [6] | [10]

O=C(Nc1ccccc1)Nc1cnns1
active: [1] 3.55 µM | [9] 6.13 µM | [14] 8.7 µM | [6] 4.41 µM
inactive: [2] | [13] | [3]

CC(C)(C)C(O)/C(=C\c1ccc(Cl)cc1Cl)n1cncn1 (centres undefined)
active: [2] 2.21 µM | [8] 0.721 µM | [12] 1.2 µM | [7] 0.00727 µM | [9] 0.477 µM | [15] 0.0195 µM | rat CYP2B1, gene 24300 0.0164 µM | [16] 0.369 µM | [3] 0.281 µM | [14] 0.603 µM | [6] 0.837 µM | rat CYP3A1, gene 25642 0.631 µM | [4] 0.669 µM

CN1CSC(=S)N(C)C1
active: [7] 10 µM | rat CYP2B1, gene 24300 3.9 µM

CCC(C)Nc1c([N+](=O)[O-])cc(C(C)(C)C)cc1[N+](=O)[O-] (centres undefined)
inactive: [3]

CC1(C)C(C=C(Cl)Cl)C1C(=O)OC(C#N)c1ccc(F)c(Oc2ccccc2)c1 (centres undefined)
active: [8] 10 µM | [7] 13.5 µM

O=C(NC(=O)c1c(F)cccc1F)Nc1ccc(OC(F)(F)C(F)OC(F)(F)F)c(Cl)c1 (centres undefined)
inactive: [5]

CCCN(CCOc1c(Cl)cc(Cl)cc1Cl)C(=O)n1ccnc1
inactive: [13]
active: [1] 0.616 µM | [5] 1.85 µM | [2] 0.094 µM | [17] 2.18 µM | [8] 0.578 µM | [7] 0.0245 µM | [9] 0.512 µM | [15] 0.00934 µM | rat CYP2B1, gene 24300 0.0338 µM | [16] 0.0766 µM | rat CYP2C6, gene 293989 0.166 µM | [3] 0.191 µM | [14] 1.22 µM | [6] 0.159 µM | rat CYP3A1, gene 25642 0.549 µM | [4] 1.39 µM

CC(C)N(C(=O)COc1nnc(C(F)(F)F)s1)c1ccc(F)cc1
active: [7] 1.05 µM | [9] 10 µM | [16] 6.6 µM | rat CYP2C6, gene 293989 7.85 µM | [6] 10 µM | rat CYP3A1, gene 25642 7.94 µM | [10] 16.5 µM

O=S(=O)(O)C(F)(F)C(F)(F)C(F)(F)C(F)(F)C(F)(F)C(F)(F)C(F)(F)C(F)(F)F
active: [5] 4.04 µM | [7] 5.18 µM [middle of 5 runs] | [16] 0.0854 µM
inactive: [12] | [15] | rat CYP3A1, gene 25642

Cc1[nH]c(=O)n(C(C)(C)C)c(=O)c1Cl
active: [7] 6.8 µM | [14] 3.45 µM
